Screening results as filed in PubChem.
Rows were chosen to be rich in hits. Some 4.1% of all compounds tested hit in one or more screens of this group.
tim23-1 inh – tim23-1 yeast growth inhibition. inhibition, % at 20 µM. actives 1.3% (n = 330,000). S. cerevisiae tim23-1 growth, BacTiter-Glo luminescence, 24 h;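 active means growth inhibition of the mutant yeast at or above 50%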;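 further: temperature-sensitive mutant grown at 25 °C; plate controls were DMSO-treated mutant yeast for no effect and medium wells lacking yeast for full effect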
NALP3 yeast inh – blocks the NALP3 inflammasome reconstituted in yeast; inhibition, % at 10 µM; Yeast reconstituted NLRP3/ASC/caspase-1, beta-gal luminescence, 24 h; AID 2825; actives 0.39% (n = 330,000);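 active means inhibition of 50% or more; inactive means inhibition below 50%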;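 further: plate controls were induced DMSO wells for no effect and uninduced yeast grown without galactose for full effect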
tim10-1 inh – inhibits growth of tim10-1 mutant yeast. S. cerevisiae tim10-1 ts strain growth, BacTiter-Glo, 24 h. inhibition, % at 20 µM. actives 2.2% (n = 330,000). AID 463190;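 active means inhibition of at least 40%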;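 further: mutant grown at 25 °C; 0% = DMSO wells with yeast and 100% = wells holding no yeast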
TIM10 inh – inhibits growth of TIM10 yeast strain. S. cerevisiae TIM10 strain growth, BacTiter-Glo luminescence, 24 h. inhibition, % at 10 µM. actives 1.4% (n = 330,000). AID 463195;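 active means inhibition of 40% or more at the single tested concentration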;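 further: wild-type TIM10 isogenic control strain grown at permissive 25 °C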
NALP1 yeast inh – blocks the NALP1 inflammasome reconstituted in yeast | S. cerevisiae NALP1/ASC/caspase-1 growth, X-gal OD620, 72 h | inhibition, % at 10 µM | actives 0.61% (n = 280,000) | AID 2071; in the data active means inhibition mostly above about 24%, no sharp cut-off; inactive means mostly below about 32%
PfHsp90 yeast 2 – growth inhibition of yeast expressing Plasmodium Hsp90; S. cerevisiae expressing PfHsp90, BacTiter-Glo ATP, 48 h; yeast lacking PDR1 and PDR3 efflux regulators; AID 504621; inhibition, % at 9.4 µM; actives 0.32% (n = 310,000);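 active means every replicate shows inhibition above about 80%, whatever the replicate mean, limit read from the data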;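 further: 0% = DMSO neutral controls and 100% = 20 µM radicicol positive controls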
An asterisk follows results filed as active; . = no result shown.

SMILES	tim23-1 inh	NALP3 yeast inh	tim10-1 inh	TIM10 inh	NALP1 yeast inh	PfHsp90 yeast 2
COc1ccccc1CNC(=O)COC(=O)C1CCN(S(=O)(=O)c2c(Cl)cccc2Cl)CC1	.	.	.	.	.	-16.1
Cc1ccc(C)c(NS(=O)(=O)c2ccc(-c3cnc(C4CC4)o3)cc2)c1	42.4	12.0	35.9	0.2	-0.9	-12.7
O=C(O)C1CCN(S(=O)(=O)c2ccc(Cl)s2)CC1	-0.9	23.4	-15.7	-13.0	.	-21.8
Cc1ccc(C(=O)Nc2ccccc2C(=O)NCc2cccnc2)cc1	11.1	9.4	25.4	9.4	6.9	0.8
O=C(CSCc1nc2ccccc2[nH]1)Nc1ccc2ccccc2c1	-8.4	10.9	11.2	-11.5	-0.3	2.7
CC(=O)NC(c1ccc(Cl)cc1)c1ccc2cccnc2c1O (stereo not drawn)	.	.	.	.	.	113.9*
Cc1cc(C)c(S(=O)(=O)NCc2ccncc2)c(C)c1	19.3	17.0	-9.3	-29.2	38.9*	2.5
COc1ccc([N+](=O)[O-])cc1N(CC(=O)N1CCOCC1)S(C)(=O)=O	5.1	7.6	6.3	0.1	42.4*	20.0
Cc1cc(NC(c2ccc(Cl)cc2)c2ccc3cccnc3c2O)no1 (stereo not drawn)	43.7	10.2	17.5	17.0	-3.6	100.9*
CC1=C(C(=O)OCc2ccccc2)C(/C=C/c2ccccc2)NC(=S)N1 (stereo not drawn)	35.8	26.5	-3.6	35.0	24.4	85.4*
CC1CCCCN1C(=O)c1cc(-c2ccc(Cl)c(Cl)c2)on1 (stereo not drawn)	30.3	17.1	15.0	21.0	9.1	-8.7
O=C(O)c1cc(S(=O)(=O)NC23CC4CC(CC(C4)C2)C3)ccc1Cl	9.5	8.4	2.8	10.7	20.1	18.5
CCc1ccc2nc(N3CCN(C(=O)C(C)(C)C)CC3)sc2c1	22.3	28.0	14.6	-7.5	-0.7	18.6
COc1ccc(C2=NCN(c3ccc(C)cc3)C(=S)N2)cc1	0.1	7.1	-3.3	3.4	3.3	2.3
CN(C)CCCNc1cc(-c2ccccc2)nc2cc(-c3cccc(F)c3)nn12	-6.3	39.0	31.6	26.6	25.8*	14.5
N#Cc1sc2nc(-c3cccs3)cc(-c3ccc(Cl)cc3)c2c1N	3.1	3.4	16.7	9.8	-9.6	-27.3
CCOC(=O)COc1ccccc1/C=C\[N+](=O)[O-]	.	.	.	.	101.9*	54.5
O=C(O)c1ccccc1NC(c1ccccc1)c1ccc2cccnc2c1O (stereo not drawn)	.	.	.	.	.	121.1*
CC1=C(C(=O)N2CCCCC2)C2(CCC(C)CC2)OC1=O (stereo not drawn)	21.0	-1.4	14.3	16.0	10.5	-10.3
CCC(C)C(=O)Nc1ccc(OC)cc1OC (stereo not drawn)	-4.4	18.8	15.4	-15.7	8.5	-1.6
O=C(Nc1ccc(F)cc1F)c1ccccc1NC(=O)C1CC=CCC1C(=O)O (stereo not drawn)	2.5	-11.6	-3.8	8.9	11.2	.
O=S(=O)(c1ccc(F)cc1)n1ccc(-c2cccc(OCc3c(F)cccc3Cl)c2)n1	.	.	.	.	27.9*	.
O=C(CCc1nc(-c2ccccc2F)no1)Nc1ccc(Oc2ccccc2)cc1	12.6	19.2	15.0	25.1	40.9*	16.3
O=S(=O)(CC(CN1CCCCC1)N1CCCCC1)c1ccc2ccccc2c1 (stereo not drawn)	.	.	.	.	54.9*	-5.6
O=C(COc1ccc(Cl)cc1)NC1=NN(c2ccccc2)C(=O)C1	22.5	28.0	22.7	6.1	6.9	124.8*
SMILES	tim23-1 inh	NALP3 yeast inh	tim10-1 inh	TIM10 inh	NALP1 yeast inh	PfHsp90 yeast 2
Cc1ccc(S(=O)(=O)O/N=C2\CCCc3ccccc32)cc1	10.7	12.1	18.4	11.0	-6.5	-10.0
O=S(=O)(Nc1nc2ccccc2nc1N1CCN(c2ccccn2)CC1)c1ccc(Cl)cc1	.	.	.	.	39.0	104.0*
O=C(NC1CCCC1)C(c1cccnc1)N(C(=O)c1csnn1)c1ccccc1Cl (stereo not drawn)	-2.0	5.6	-13.4	10.8	-3.2	-5.9
CCc1c(C)sc(NC(=O)c2cc(C)on2)c1C#N	28.0	35.2	22.4	19.5	15.4	25.0
COc1ccc(CCNC(=O)COC(=O)c2cncc(Br)c2)cc1OC	9.2	5.3	-2.5	-2.6	.	0.3
COc1ccc(Cn2c(=O)[nH]c3cc(C(=O)N4CCN(Cc5ccccc5)CC4)ccc3c2=O)cc1	6.4	-1.5	7.3	1.8	26.9*	5.9
NC(=O)C1CCN(CC(O)COc2ccc(-c3ccccc3)cc2)CC1 (stereo not drawn)	0.8	11.2	9.1	-11.7	18.7	13.3
Cn1cc(/C=C/C(=O)c2ccccc2)c2ccccc21	40.9	35.3	20.8	30.1	.	-7.7
Cc1cccc(C)c1C(OCCN(C)C)C1CCCCC1 (stereo not drawn)	21.0	11.8	32.2	12.8	50.9*	-9.0
Cc1ccc(OCc2n[nH]c(=S)n2C2CCCCC2)cc1	40.2	27.5	33.9	38.5	11.7	90.3*
Cc1cc(C)cc(NC(=O)c2cnn(-c3ccccc3)c2C2CCNCC2)c1	6.5	17.7	14.0	2.5	23.0*	8.6
Nc1c(C(=O)O)sc2nc3c(cc12)CCCC3	5.2	19.7	0.5	17.9	.	.
Cc1oc(-c2ccccc2F)nc1CS(=O)(=O)CC(=O)NCCN1CCCC1	13.5	3.4	15.6	10.0	29.0*	-4.0
O=C(CCl)Nc1ccc(N=Nc2ccccc2)cc1	.	.	.	.	78.5*	2.6
Nc1ncnc2c1ncn2[C@@H]1O[C@H](CNCc2cccc(C#Cc3ccccc3)c2)[C@@H](O)[C@H]1O	45.6	.	17.7	-0.9	.	-5.1
CC(C)(ONC(=O)Nc1ccccc1Cl)C(=O)O	13.3	7.2	10.3	8.9	29.8*	-8.0
C#CCN(C)CCCOc1ccc(Cl)cc1Cl	3.3	45.9	-2.5	3.9	55.9*	7.9
Cc1ccc2nc(NC(=O)c3ccc(-c4nc5ccccc5s4)s3)sc2c1	8.1	5.9	6.6	5.7	33.0	0.5
Nc1ccc(C(=O)N2CCN(S(=O)(=O)c3ccc4c(c3)OCCO4)CC2)cc1[N+](=O)[O-]	-2.5	8.7	-2.4	-11.5	6.9	5.1
CC(C)C(=O)NC(c1ccc(Cl)cc1Cl)c1ccc2cccnc2c1O (stereo not drawn)	44.7	19.8	-36.1	-2.8	-5.0	112.6*
O=C(CNC(=O)c1cccs1)N/N=C/c1ccco1	-0.7	12.5	-4.6	4.8	29.2*	-34.5
Cc1ccnc(NS(=O)(=O)c2ccc(NS(=O)(=O)c3cc(Cl)ccc3Cl)cc2)n1	6.3	5.5	4.1	7.7	40.4*	4.8
Oc1ccc(C=NN=C2c3ccccc3-c3ccccc32)c(O)c1	.	.	.	.	.	137.2*
Cc1ccnc(NC(=O)C2CC(=O)N(Cc3ccccc3)C2)c1 (stereo not drawn)	-7.6	1.5	0.1	7.0	.	-9.0
CC(C)NC(=O)c1c(O)c2cccc3c2n(c1=O)CCC3	2.7	13.9	18.3	2.6	4.9	0.9
